This passage reports outcome and AC50 results from PubChem BioAssay (EPA / NIEHS).

Test [1] in a line: ACEA_AR_antagonist_AUC_viability: ACEA Biosciences xCELLigence Real-Time Cell Analysis on Androgen Receptor Antagonism for Viability (AID 2283776).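 Also: 22Rv1 human prostate cancer cells growing on impedance electrode plates; area under impedance growth curve at 80 h after dosing as viability; hits lower the growth signal relative to DMSO meaning cytotoxicity.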 In outline:
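Impedance read-out (RT-CES): area under growth curve at 80 h post-dose, loss of signal scored vs DMSO baseline. 22Rv1 cells; 8-pt 1:4 series, top 100 uM final, ≤0.5% DMSO; biological duplicate.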

A short description of test [2]: ACEA_ER_AUC_viability: ACEA Biosciences xCELLigence Real-Time Cell Analysis on Estrogen Receptor Agonism for Viability (AID 2283782).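 Also: continuous compound exposure with impedance area under curve over 80 h; hit means loss of impedance signal meaning reduced cell growth or viability.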 In outline:
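T47D cells preconditioned in phenol red-free RPMI with charcoal-stripped FBS, then dosed with 8-point 1:4 series from 100 uM (up to 0.5% DMSO). Impedance monitored up to ~80 h; area-under-curve loss versus DMSO taken as viability.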

Test [3] has as its target AR (gene 367) (UniProt P10275). The test is described as follows: ACEA_AR_antagonist_80hr: ACEA Biosciences xCELLigence Real-Time Cell Analysis on Androgen Receptor Antagonism for Proliferation (AID 2283787).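 Also: 22Rv1 human prostate cancer cells with growth followed by electrical impedance; hits lower the impedance growth signal relative to DMSO.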 In outline:
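22Rv1 cells in assay medium, growth tracked by electrical impedance; compounds eight-point 1:4 dilutions from 100 uM final, duplicate plates. Endpoint at 80 h; loss of signal versus DMSO.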

The subject of test [4] is zebrafish Estrogen Receptor (ESR2A), gene 317734. Kind of test: ATG_zfER2a_XSP1: Attagene TRANS-FACTORIAL Multi-Species (XSP1) HepG2 Assay for zebrafish Estrogen Receptor (ESR2A) (AID 2283778). In outline: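 HepG2 cells transiently transfected with GAL4-UAS reporter units driven by a zebrafish ESR2A–Gal4 chimera; 24 h compound exposure with 3 nM 6-alpha-fluorotestosterone present. Reporter mRNA measured by RT-PCR with fluorescent capillary electrophoresis, fitted positive versus DMSO.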

Test [5] has as its target chicken Estrogen Receptor (ESR1), ESR1 (gene 396099) (UniProt P06212). Kind of test: ATG_chERa_XSP1: Attagene TRANS-FACTORIAL Multi-Species (XSP1) HepG2 Assay for chicken Estrogen Receptor (ESR1) (AID 2283779). In outline: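 HepG2 cells transiently transfected with GAL4-UAS reporter units for chimeric chicken ERα-Gal4, dosed 24 h with 3 nM 6-alpha-fluorotestosterone present. Reporter mRNA by RT-PCR and capillary electrophoresis; gain-of-signal fit versus DMSO.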

The target in test [6] is Estrogen receptor (Homo sapiens) (UniProt P03372). The test is described as follows: ATG_hERa_XSP1: Attagene TRANS-FACTORIAL Multi-Species (XSP1) HepG2 Assay for human Estrogen Receptor (ESR1) (AID 2283780). An outline of the steps:
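HepG2 cells transiently transfected with GAL4-UAS reporter units and chimeric NR-Gal4 constructs; 24 h after dosing, reporter mRNA quantified by RT-PCR and capillary electrophoresis. Medium contained 3 nM 6-alpha-fluorotestosterone; activity fitted as gain-of-signal versus DMSO.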

Test [7] has as its system turtle Estrogen Receptor (ESR1), gene 101933533. The test is described as follows: ATG_trERa_XSP1: Attagene TRANS-FACTORIAL Multi-Species (XSP1) HepG2 Assay for turtle Estrogen Receptor (ESR1) (AID 2283781). In outline: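 Turtle ERa as a GAL4 chimera in transiently transfected HepG2 cells; reporter mRNA quantified 24 h after dosing by RT-PCR and capillary electrophoresis. 3 nM 6-alpha-fluorotestosterone present; gain of signal versus DMSO.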

Test [8] can be described thus: STM_H9_NormalizedViability: Cytotoxicity Assessment at 120 hours in the Stemina devTOX quickPredict H9 human embryonic stem cell (hESC)-based Assay (AID 2283784). In outline:
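Pluripotent H9 cells dosed, fresh medium plus compound q24h → cell layer read by CellTiter-Fluor → RFU blank-corrected, normalized to DMSO 0.1% mean. Loss-of-signal fit, DMSO as baseline.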

The target in test [9] is Estrogen receptor beta (Homo sapiens) (UniProt Q92731). Kind of test: ATG_hERb_XSP1: Attagene TRANS-FACTORIAL Multi-Species (XSP1) HepG2 Assay for human Estrogen Receptor (ESR2) (AID 2283788). In outline:
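HepG2 cells transiently transfected with GAL4-UAS multiplexed reporter units, 3 nM 6-alpha-fluorotestosterone present; 24 h exposure. Reporter mRNA measured by RT-PCR, fluorescent labelling and capillary electrophoresis; gain of signal fitted against DMSO.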

Test [10] concerns the target AR (gene 367) (UniProt P10275). Kind of test: ACEA_AR_agonist_80hr: ACEA Biosciences xCELLigence Real-Time Cell Analysis on Androgen Receptor Agonism for Proliferation (AID 2283783).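 Also: hits increase impedance growth signal above DMSO baseline.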 In outline: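 Proliferation of 22Rv1 prostate cancer cells tracked by electrical impedance, endpoint taken at 80 hours after dosing. Eight-point 1:4 dilutions from 100 uM maximum final, duplicate; testosterone and MG132 as positive controls, assay media as negative.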

Values joined by “and” are separate entries in the source; they are usually repeats but may differ in a detail not shown here. Equal values may be shown once. Inconclusive results are not listed. Where a structure was tested more than once in an assay, its records may differ in their call. Active and inactive are the calls of the source. The calls were made as follows: active = hit-call score of the fitted dose curve at least 0.9, where 1 is the maximum; inconclusive = response in the unintended direction; inactive = score below 0.9.

AR (gene 367), sequence (P10275 whole entry, looked up): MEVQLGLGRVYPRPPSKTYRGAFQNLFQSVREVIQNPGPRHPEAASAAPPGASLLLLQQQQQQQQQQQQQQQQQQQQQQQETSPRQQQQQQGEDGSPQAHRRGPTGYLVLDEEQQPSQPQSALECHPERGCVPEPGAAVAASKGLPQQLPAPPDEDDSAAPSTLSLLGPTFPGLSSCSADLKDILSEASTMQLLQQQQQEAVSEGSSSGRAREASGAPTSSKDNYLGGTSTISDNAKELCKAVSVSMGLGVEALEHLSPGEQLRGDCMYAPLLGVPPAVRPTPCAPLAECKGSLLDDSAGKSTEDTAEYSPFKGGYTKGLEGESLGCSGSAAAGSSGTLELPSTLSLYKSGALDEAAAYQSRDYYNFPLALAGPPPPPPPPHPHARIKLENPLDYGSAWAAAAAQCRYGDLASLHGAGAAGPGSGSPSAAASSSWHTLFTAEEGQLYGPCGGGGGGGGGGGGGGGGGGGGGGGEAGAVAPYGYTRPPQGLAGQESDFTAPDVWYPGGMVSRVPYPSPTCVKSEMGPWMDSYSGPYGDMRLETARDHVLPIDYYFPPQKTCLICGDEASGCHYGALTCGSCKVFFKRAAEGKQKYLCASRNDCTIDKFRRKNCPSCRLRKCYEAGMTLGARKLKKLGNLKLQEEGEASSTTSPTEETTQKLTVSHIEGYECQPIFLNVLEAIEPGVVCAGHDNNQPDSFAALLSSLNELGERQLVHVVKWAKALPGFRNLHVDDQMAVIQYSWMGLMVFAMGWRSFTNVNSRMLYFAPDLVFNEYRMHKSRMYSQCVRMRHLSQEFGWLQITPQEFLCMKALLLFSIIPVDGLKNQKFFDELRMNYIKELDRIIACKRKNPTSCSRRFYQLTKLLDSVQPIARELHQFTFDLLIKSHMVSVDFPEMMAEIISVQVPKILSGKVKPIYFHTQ
Estrogen receptor beta (Homo sapiens), sequence (Q92731 whole entry, looked up, the tested form may be a part): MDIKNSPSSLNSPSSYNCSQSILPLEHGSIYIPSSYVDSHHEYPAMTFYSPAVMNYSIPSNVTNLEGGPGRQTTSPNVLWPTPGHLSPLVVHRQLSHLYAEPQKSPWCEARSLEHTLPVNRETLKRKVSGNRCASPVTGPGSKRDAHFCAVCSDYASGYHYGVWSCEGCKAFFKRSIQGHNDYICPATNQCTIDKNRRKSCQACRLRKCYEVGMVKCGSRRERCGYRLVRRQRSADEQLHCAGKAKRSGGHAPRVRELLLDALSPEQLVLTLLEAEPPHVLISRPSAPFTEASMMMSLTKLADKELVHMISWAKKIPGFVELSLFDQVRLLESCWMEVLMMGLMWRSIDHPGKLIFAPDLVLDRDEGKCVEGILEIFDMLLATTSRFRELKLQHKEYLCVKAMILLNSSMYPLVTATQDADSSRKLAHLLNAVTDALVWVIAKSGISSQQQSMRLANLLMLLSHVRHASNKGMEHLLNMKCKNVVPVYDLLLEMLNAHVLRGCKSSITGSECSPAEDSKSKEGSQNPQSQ
chicken Estrogen Receptor (ESR1), ESR1 (gene 396099), sequence (P06212 whole entry, looked up, the tested form may be a part): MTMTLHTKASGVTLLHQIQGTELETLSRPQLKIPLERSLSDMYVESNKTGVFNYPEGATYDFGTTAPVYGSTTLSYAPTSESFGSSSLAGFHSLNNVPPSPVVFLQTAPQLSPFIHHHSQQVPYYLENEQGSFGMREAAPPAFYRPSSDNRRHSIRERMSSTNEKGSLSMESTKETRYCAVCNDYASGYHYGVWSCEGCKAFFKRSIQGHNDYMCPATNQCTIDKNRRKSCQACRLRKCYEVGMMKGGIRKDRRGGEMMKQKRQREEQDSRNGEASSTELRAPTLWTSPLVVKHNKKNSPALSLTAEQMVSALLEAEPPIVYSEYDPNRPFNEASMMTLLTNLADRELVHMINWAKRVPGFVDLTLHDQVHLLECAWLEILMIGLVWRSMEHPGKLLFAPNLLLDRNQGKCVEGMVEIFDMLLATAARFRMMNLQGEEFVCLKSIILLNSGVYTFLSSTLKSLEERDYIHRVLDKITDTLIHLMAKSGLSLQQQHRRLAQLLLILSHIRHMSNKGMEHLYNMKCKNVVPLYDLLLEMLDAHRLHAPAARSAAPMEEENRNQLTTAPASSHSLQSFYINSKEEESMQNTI
Estrogen receptor (Homo sapiens), sequence (P03372 whole entry, looked up, the tested form may be a part): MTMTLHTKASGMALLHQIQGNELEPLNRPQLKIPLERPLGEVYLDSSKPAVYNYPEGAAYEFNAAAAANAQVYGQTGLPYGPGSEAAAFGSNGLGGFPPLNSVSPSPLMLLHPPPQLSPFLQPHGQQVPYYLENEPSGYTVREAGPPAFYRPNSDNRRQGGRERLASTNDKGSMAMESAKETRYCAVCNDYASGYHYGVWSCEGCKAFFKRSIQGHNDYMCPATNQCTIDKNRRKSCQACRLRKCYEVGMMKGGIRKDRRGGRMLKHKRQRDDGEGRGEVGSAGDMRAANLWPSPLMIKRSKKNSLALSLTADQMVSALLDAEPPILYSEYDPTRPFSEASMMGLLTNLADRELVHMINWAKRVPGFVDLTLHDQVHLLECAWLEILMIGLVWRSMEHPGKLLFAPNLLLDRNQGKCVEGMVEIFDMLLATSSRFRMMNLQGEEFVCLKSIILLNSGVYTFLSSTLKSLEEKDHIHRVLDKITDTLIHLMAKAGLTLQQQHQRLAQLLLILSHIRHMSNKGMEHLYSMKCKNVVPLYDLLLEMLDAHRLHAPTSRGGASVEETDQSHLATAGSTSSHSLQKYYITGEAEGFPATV

Consider `CSC(C)(C)C=NO`, for which the compound was classed as inactive in [1] and in [2].

For `O=C(O)C(Cl)Cl`, the call in [1] was inactive.

For the compound `CC(Cc1ccc(OCC(=O)O)cc1)NCC(O)c1csc(C(F)(F)F)n1` (stereo not drawn), the outcome in test [1] and in test [2] was inactive.

In the case of `CCCCc1ccc(O)cc1`, the figures for the AC50 in [1] and in [2] were 8.13 µM (active) and 82.5 µM (active), respectively.

Take `ClC(Cl)c1ccccc1`: in test [1], the call was inactive.

In the case of `O=P1(N(CCCl)CCCl)NCCCO1` (stereo not drawn), the result in [1] was inactive.

Regarding `COCCOCCO`, the outcome in test [1] and in test [2] was inactive.

As to `c1nc[nH]n1`, in test [1], the call was inactive.

For the compound `CCOP(=S)(OCC)SCSCC`, in [1], the result was inactive.

`Cc1cccc(N)c1`: the call in [1] was inactive.

`CCCCOCCOP(=O)(OCCOCCCC)OCCOCCCC`: the compound was called inactive in test [1].

Take `CCCCOCC1CO1` (stereo not drawn): the call in test [1] and in test [2] was inactive.

As to `CCOc1ccc(C(C)(C)COCc2cccc(Oc3ccccc3)c2)cc1`, the AC50 in [1] was 50 µM (active).

`CC(Cl)(Cl)C(=O)O`: in test [1], the outcome was inactive.

For the compound `CCOP(=S)(Oc1ccc([N+](=O)[O-])cc1)c1ccccc1` (stereo not drawn), in test [1], the AC50 was 14.9 µM (active).

Regarding `O=c1ssc(Cl)c1Cl`, the compound was called inactive in test [1] and in test [2].

As for `O=[N+]([O-])c1ccccc1`, in test [1], the compound was classed as inactive.

`COC(N)=O`: the compound was classed as inactive in [1] and in test [2].

As for `CCCCN(CCCC)SN(C)C(=O)Oc1cccc2c1OC(C)(C)C2`, the AC50 in test [1] was 49.2 µM (active); in test [2] it was 79.2 µM (active).

As for `O=[N+]([O-])c1ccc(Cl)c(Cl)c1`, the compound was classed as inactive in [1].

With `O=S1(=O)OCC2C(CO1)C1(Cl)C(Cl)=C(Cl)C2(Cl)C1(Cl)Cl` (stereo not drawn), the compound was classed as inactive in test [1]. Moreover, the AC50 in test [2] is 83 µM (active).

With `FC(F)(F)c1ccc(Cl)cc1`, the result in [1] was inactive.

On to `ClC(Cl)(Cl)c1ccccc1`, for which the compound was called inactive in test [1].

For the compound `OCC1CO1` (stereo not drawn), the compound was called inactive in test [1].

Consider `CCCCN(CCCC)N=O`, for which the call in test [1] and in [2] was inactive.

Regarding `O=C(O)CF`, the outcome in [1] and in [2] was inactive.

Regarding `Nc1cc2c3c(c1)C(c1ccccc1)=N[C@@H](NC(=O)c1cccnc1)C(=O)N3CC2`, the compound was classed as inactive in [1] and in test [2].

On to `CCCCC(CC)COC(=O)c1c(Br)c(Br)c(Br)c(Br)c1C(=O)OCC(CC)CCCC` (stereo not drawn), for which, in test [1], the outcome was inactive.

For `CN(C)C(=O)Cl`, the compound was called inactive in [1].

As to `CCCN(CCC)c1c([N+](=O)[O-])cc(C(C)C)cc1[N+](=O)[O-]`, the values for the concentration at half-maximal activity (AC50) in [1] and in test [2] were 58.7 µM (active) and 87.3 µM (active), respectively.

For the compound `Cc1ccc([N+](=O)[O-])cc1C`, the compound was called inactive in [1] and in test [2].

As for `CC(C)(C)N(NC(=O)c1ccc(Cl)cc1)C(=O)c1ccccc1`, the compound was called inactive in test [1] and in test [3].

Turning to `Nc1ccc(Cl)cc1`, the half-maximal activity concentration (AC50) in test [1] is 8.97 µM (active). In addition, in test [2], the AC50 was 8.49 µM (active) and the result was inactive.

For `O=P(Oc1ccccc1)(Oc1ccccc1)Oc1ccccc1`, the call in test [4], in [8] and in [9] was inactive. Moreover, the AC50 in test [5] is 0.8 µM (active); in test [6], 0.991 µM (active); in [7], 1.66 µM (active); in test [2], 86.8 µM (active).

Turning to `c1ccc2c(c1)Nc1ccccc1S2`, in test [1], the AC50 is 21.7 µM (active). Also, the compound was called inactive in test [2] and in [8].

`CC1(C)CN=C(NN=C(/C=C/c2ccc(C(F)(F)F)cc2)/C=C/c2ccc(C(F)(F)F)cc2)NC1`: the AC50 is 11.1 µM (active) in [1], 2.02 µM (active) in [2] and 12.3 µM (active) in test [3].

For `O=P(OCC(Br)CBr)(OCC(Br)CBr)OCC(Br)CBr` (stereo not drawn), the call in test [1], in test [2], in test [10] and in test [3] was inactive.

For the compound `CCCCN(CC)C(=O)SCCC`, the outcome in test [1], in [10] and in test [3] was inactive.

In the case of `O=C(O)C1C(C(=O)O)C2(Cl)C(Cl)=C(Cl)C1(Cl)C2(Cl)Cl` (stereo not drawn), the compound was called inactive in [1] and in test [8].

Regarding `ClC1=C(Cl)C2(Cl)C3C(Cl)C(Cl)CC3C1(Cl)C2(Cl)Cl` (stereo not drawn), the half-maximal activity concentration (AC50) was 13.6 µM (active) in [1], 91.7 µM (active) in test [2] and 5.06 µM (active) in [3]. Besides, the outcome in test [10] was inactive.

On to `CCCCC(CC)COP(=O)(Oc1ccccc1)Oc1ccccc1` (stereo not drawn), for which the AC50 in test [1] was 16.6 µM (active); in test [2], 85.5 µM (active); in test [3], 16.6 µM (active). Also, the result in test [8] was inactive.

Take `CCC1(c2ccccc2)C(=O)N=C(O)NC1=O` (stereo not drawn): the result in test [1] and in test [8] was inactive.

Turning to `Cc1ccc(C(=O)Cl)cc1`, the compound was classed as inactive in test [2].

As to `Nc1ccc2ccccc2c1`, the compound was called inactive in test [1] and in test [8].

For `CCOC(=O)c1ccccc1C(=O)OCC`, the outcome in test [1], in test [2] and in test [8] was inactive.

As to `CC(C)(C)c1ccccc1OP(=O)(Oc1ccccc1)Oc1ccccc1`, the call in test [2] was inactive.

As for `CO/N=C(/C(=O)OC)c1ccccc1COc1ccccc1C`, the call in test [1] and in test [3] was inactive.

With `CCCCCCCc1ccc(O)cc1`, the AC50 in [1] is 50 µM (active); in [2], 28 µM (active) and 26.6 µM (active) and 27.7 µM (active); in test [3], 50 µM (active). In [10], the result was inactive.

Turning to `CCC(C)(C)c1ccc(O)cc1`, the concentration at half-maximal activity (AC50) in test [1] was 71.7 µM (active); in [2], 88.4 µM (active); in [8], 50 µM (active).

As to `Nc1ccc([N+](=O)[O-])cc1Cl`, the compound was called inactive in test [2].

For the compound `CNC(=O)Oc1ccc(N(C)C)c(C)c1`, in test [2], the AC50 was 39.7 µM (active).

As for `Cc1ccc(N)cc1N`, the compound was classed as inactive in [1]. In addition, the concentration at half-maximal activity (AC50) in test [8] is 36.1 µM (active).

For `N#Cc1c(-c2ccc(Cl)cc2)[nH]c(C(F)(F)F)c1Br`, the AC50 in test [2] is 6.72 µM (active).
